Experimental data as given in PubChem BioAssay (EPA / NIEHS).
Records with an inconclusive call do not appear. Some structures have more than one record in an assay (separate samples or runs), and their calls can disagree. Calls of active or inactive are those of the source. The calls were made as follows, unless noted: active = hit-call score of the fitted dose curve at least 0.9, where 1 is the maximum; inactive = score below 0.9.

Tests used:
[1] = read-out: Interleukin-1 alpha (IL1a), IL1A (gene 3552); assay: BSK_LPS_IL1a: BioMAP Diversity Plus: LPS Assay for Interleukin-1 alpha (IL1a) Biomarker Activity (AID 2283080); conditions: primary human HUVEC with PBMC; actives raise or lower the signal
Procedure, shortened: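 Measured: IL-1 alpha via ELISA at 24 h in LPS-activated human umbilical vein endothelium–PBMC co-culture. Baseline: DMSO, bidirectional fitting.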

[2] = read-out: Monocyte Chemoattractant Protein-1 (MCP1), CCL2 (gene 6347); assay: BSK_LPS_MCP1: BioMAP Diversity Plus: LPS Assay for Monocyte Chemoattractant Protein-1 (MCP1) Biomarker Activity (AID 2283081); conditions: primary human HUVEC with PBMC; actives raise or lower the signal;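 as to AC50: secreted MCP-1 protein quantified by ELISA in culture supernatant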
Procedure, shortened: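 LPS-stimulated HUVEC/PBMC co-culture; chemical, 24 h; MCP-1 by ELISA; bidirectional fit vs DMSO; cytotoxicity via SRB (0.1% stain, 10% TCA fix, 560 nm) in parallel wells.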

[3] = BSK_LPS_PGE2: BioMAP Diversity Plus: LPS Assay for Prostaglandin E2 (PGE2) Biomarker Activity (AID 2283082); conditions: primary human HUVEC with PBMC; actives raise or lower the signal;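 as to AC50: secreted prostaglandin E2 measured by ELISA in LPS-stimulated co-culture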
Procedure, shortened: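 Primary human endothelial cells and blood mononuclear cells, co-cultured with LPS, receive test chemical; PGE2 ELISA follows at 24 h, with SRB-stained parallel cultures flagging cytotoxicity.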

[4] = read-out: Macrophage colony-stimulating factor (MCSF), CSF1 (gene 1435); assay: BSK_LPS_MCSF: BioMAP Diversity Plus: LPS Assay for Macrophage colony-stimulating factor (MCSF) Biomarker Activity (AID 2283083); conditions: primary human HUVEC with PBMC; actives raise or lower the signal
Procedure, shortened: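 Compound is added to a human vascular primary co-culture of umbilical vein endothelium and blood mononuclear cells. After 24 h, M-CSF is quantified by ELISA. Signal changes are fitted in both directions against DMSO.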

[5] = read-out: Tissue Factor, F3 (gene 2152); assay: BSK_LPS_TissueFactor: BioMAP Diversity Plus: LPS Assay for Tissue Factor Biomarker Activity (AID 2283084); conditions: primary human HUVEC with PBMC; actives raise or lower the signal
Procedure, shortened: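 In this co-culture system of umbilical vein endothelium with PBMC, stimulated with LPS, cell-surface CD142 is detected by ELISA at 24 h. Endpoint values derive from bidirectional fitting, DMSO serving as baseline.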

[6] = read-out: Tumor necrosis factor (Homo sapiens) (UniProt P01375); assay: BSK_LPS_TNFa: BioMAP Diversity Plus: LPS Assay for Tumour Necrosis Factor alpha (TNFa) Biomarker Activity (AID 2283085); conditions: primary human HUVEC with PBMC; actives raise or lower the signal;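 as to AC50: TNFa protein level quantified by ELISA in the co-culture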
Procedure, shortened: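 ELISA-based TNFa endpoint in a human endothelial–PBMC co-culture sampled 24 h post-exposure. Curves were fitted in both directions using DMSO as baseline of activity.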

[7] = read-out: Vascular cell adhesion molecule 1 (VCAM1), VCAM1 (gene 7412); assay: BSK_LPS_VCAM1: BioMAP Diversity Plus: LPS Assay for Vascular cell adhesion molecule 1 (VCAM1) Biomarker Activity (AID 2283086); conditions: primary human HUVEC with PBMC; actives raise or lower the signal
Procedure, shortened: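 Measured by ELISA: VCAM-1 in LPS-activated HUVEC/PBMC co-cultures 24 h after treatment. Values reflect bidirectional fitting with DMSO as baseline.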

CD38, CD38 (gene 952) = assay: BSK_SAg_CD38: BioMAP Diversity Plus: SAg Assay for CD38 Biomarker Activity (AID 2283087); conditions: primary human HUVEC with PBMC; actives raise or lower the signal
Procedure, shortened: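 Measures CD38 on a human endothelial/PBMC co-culture driven by SEB and TSST-1, 24 h after compound exposure, using ELISA with fluorescence detection; DMSO defines baseline for bidirectional curve fitting.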

CD40, CD40 (gene 958) = assay: BSK_SAg_CD40: BioMAP Diversity Plus: SAg Assay for CD40 Biomarker Activity (AID 2283088); conditions: primary human HUVEC with PBMC; actives raise or lower the signal
Procedure, shortened: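 Fluorescence ELISA read-out of CD40 from umbilical vein endothelium plus peripheral blood mononuclear cells, sampled 24 h after dosing. Values come from bidirectional curve fitting with DMSO as baseline.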

CD69, CD69 (gene 969) = assay: BSK_SAg_CD69: BioMAP Diversity Plus: SAg Assay for CD69 Biomarker Activity (AID 2283089); conditions: primary human HUVEC with PBMC; actives raise or lower the signal;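 as to AC50: cell surface CD69 protein quantified by ELISA with fluorescence detection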
Procedure, shortened: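 Primary human vascular co-culture (umbilical vein endothelium with peripheral blood mononuclear cells) exposed to test chemical for 24 h. CD69 levels quantified by fluorescence ELISA; DMSO served as negative control for bidirectional fitting.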

[8] = read-out: Monocyte Chemoattractant Protein-1 (MCP1), CCL2 (gene 6347); assay: BSK_SAg_MCP1: BioMAP Diversity Plus: SAg Assay for Monocyte Chemoattractant Protein-1 (MCP1) Biomarker Activity (AID 2283090); conditions: primary human HUVEC with PBMC; actives raise or lower the signal
Procedure, shortened: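 Values derive from bidirectional fitting of ELISA-measured MCP1 against DMSO controls. Readings were taken 24 h after dosing human vascular endothelial cells co-cultured with peripheral blood mononuclear cells under superantigen stimulation.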

[9] = read-out: E-selectin (Homo sapiens) (UniProt P16581); assay: BSK_SAg_Eselectin: BioMAP Diversity Plus: SAg Assay for Eselectin Biomarker Activity (AID 2283091); conditions: primary human HUVEC with PBMC; actives raise or lower the signal
Procedure, shortened: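 Primary human endothelial cells and peripheral blood mononuclear cells were co-cultured and exposed to chemical for 24 hours. E-selectin levels were then quantified by ELISA, with bidirectional curve fitting normalised to DMSO controls.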

[10] = read-out: Monokine induced gamma interferon (MIG), CXCL9 (gene 4283); assay: BSK_SAg_MIG: BioMAP Diversity Plus: SAg Assay for Monokine induced gamma interferon (MIG) Biomarker Activity (AID 2283092); conditions: primary human HUVEC with PBMC; actives raise or lower the signal
Procedure, shortened: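 Endothelial cells and PBMC were co-cultured, exposed to test chemicals, and sampled 24 h later. MIG was measured by ELISA, and responses were fitted in both directions relative to DMSO.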

[11] = BSK_SAg_PBMCCytotoxicity: PBMC Cytotoxicity Assessment in the BioMAP Diversity Plus: SAg Assay (AID 2283093); conditions: primary human HUVEC with PBMC;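 also: fitted both ways against DMSO so a hit may be loss or gain of signal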;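 as to AC50: PBMC superantigen activated with SEB plus TSST-1 one hour after compound addition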
Procedure, shortened: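 PBMC viability by Alamar Blue reduction, fluorescence read at 546/580 nm after 6 h dye exposure. Cells were dosed 1 h before SEB plus TSST-1 activation (20 ng/mL final each), then held 90 h; endothelial/PBMC human co-culture.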

[12] = read-out: Interleukin-8 (IL8), CXCL8 (gene 3576); assay: BSK_SAg_IL8: BioMAP Diversity Plus: SAg Assay for Interleukin-8 (IL8) Biomarker Activity (AID 2283094); conditions: primary human HUVEC with PBMC; actives raise or lower the signal
Procedure, shortened: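 Primary human endothelial cells with PBMC, exposed 24 h; IL-8 determined by ELISA, analysed bidirectionally relative to DMSO.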

[13] = BSK_SAg_Proliferation: Cell Proliferation Assessment in the BioMAP Diversity Plus: SAg Assay (AID 2283095); conditions: primary human HUVEC with PBMC;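 also: relative cell number as total protein by SRB absorbance in sub-confluent culture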
Procedure, shortened: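 A human primary co-culture of umbilical vein endothelium and blood mononuclear cells receives compound; relative cell number is quantified at 96 h by SRB staining and 560 nm absorbance, with DMSO-referenced bidirectional curve fitting.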

[14] = BSK_SAg_SRB: Viability Assessment in the BioMAP Diversity Plus: SAg Assay (AID 2283096); conditions: primary human HUVEC with PBMC;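 also: cells read one day after compound addition; hits may be either gain or loss of signal compared with DMSO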
Procedure, shortened: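 Compounds were added to a human vascular co-culture of umbilical vein endothelium and PBMC. After 24 h, parallel cultures were fixed with 10% TCA, stained with 0.1% sulforhodamine B and read at 560 nm. Gain or loss of signal was fitted relative to DMSO.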

[15] = BSK_LPS_SRB: Viability Assessment in the BioMAP Diversity Plus: LPS Assay (AID 2283079); conditions: primary human HUVEC with PBMC;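 also: total protein by sulforhodamine B absorbance as a cytotoxicity measure; measured one day after compound addition; fitted in both directions against DMSO so loss or gain of signal counts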
Procedure, shortened: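 Overt cytotoxicity was gauged by sulforhodamine B total-protein staining in a primary human vascular endothelial and mononuclear cell co-culture 24 h post-dosing. Activity was fitted in both directions relative to DMSO.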

[16] = target: human CYP19A1, CYP19A1 (gene 1588) (UniProt P11511); assay: NVS_ADME_hCYP19A1: NovaScreen (NVS) CYP450-related Enzyme Activity (ADME) Assay for human CYP19A1 (AID 2283098; active = hit-call score of the fitted dose curve at least 0.9, where 1 is the maximum;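 as to AC50: potency for inhibitors seen as loss of fluorescent enzyme signal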)
Procedure, shortened: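 Fluorescence intensity read-out; activity taken as signal loss relative to acetonitrile vehicle. Extracted enzyme, specific substrate, no cells, 0.5 h exposure. Duplicate single-point screen at 10 uM, then concentration–response follow-up for actives.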

[17] = target: human CYP2A6, CYP2A6 (gene 1548) (UniProt P11509); assay: NVS_ADME_hCYP2A6: NovaScreen (NVS) CYP450-related Enzyme Activity (ADME) Assay for human CYP2A6 (AID 2283099; active = hit-call score of the fitted dose curve at least 0.9, where 1 is the maximum)
Procedure, shortened: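 Recombinant human CYP2A6 from insect cells was incubated with chemical for 0.5 h and activity read by fluorescence. Single-concentration duplicates at 10 uM preceded concentration-response testing to 20 uM, with activity referenced to acetonitrile.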

Measured: AC50

E-selectin (Homo sapiens), sequence (P16581 whole entry, looked up): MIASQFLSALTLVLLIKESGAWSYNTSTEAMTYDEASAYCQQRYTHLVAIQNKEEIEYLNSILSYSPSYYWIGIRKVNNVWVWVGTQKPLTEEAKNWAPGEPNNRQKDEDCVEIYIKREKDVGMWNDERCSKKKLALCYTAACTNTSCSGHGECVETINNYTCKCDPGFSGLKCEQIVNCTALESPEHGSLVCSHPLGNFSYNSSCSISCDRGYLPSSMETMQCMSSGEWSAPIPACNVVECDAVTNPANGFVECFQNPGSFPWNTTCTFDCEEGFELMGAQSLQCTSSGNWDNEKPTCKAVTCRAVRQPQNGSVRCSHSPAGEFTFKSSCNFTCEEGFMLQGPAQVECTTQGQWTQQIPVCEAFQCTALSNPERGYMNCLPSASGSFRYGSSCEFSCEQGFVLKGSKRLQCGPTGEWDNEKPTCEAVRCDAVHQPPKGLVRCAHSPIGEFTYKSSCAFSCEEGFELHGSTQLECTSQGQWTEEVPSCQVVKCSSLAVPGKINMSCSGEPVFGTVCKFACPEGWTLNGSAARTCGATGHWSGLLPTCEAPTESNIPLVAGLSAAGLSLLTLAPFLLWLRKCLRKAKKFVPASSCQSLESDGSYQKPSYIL
Tumor necrosis factor (Homo sapiens), sequence (P01375 whole entry, looked up): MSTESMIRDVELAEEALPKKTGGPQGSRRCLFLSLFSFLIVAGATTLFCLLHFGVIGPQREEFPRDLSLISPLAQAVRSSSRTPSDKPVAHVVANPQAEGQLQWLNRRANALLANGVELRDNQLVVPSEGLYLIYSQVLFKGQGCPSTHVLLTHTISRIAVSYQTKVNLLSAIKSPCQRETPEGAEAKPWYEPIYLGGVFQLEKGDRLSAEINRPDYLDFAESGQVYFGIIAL
human CYP19A1, CYP19A1 (gene 1588), sequence (P11511 whole entry, looked up): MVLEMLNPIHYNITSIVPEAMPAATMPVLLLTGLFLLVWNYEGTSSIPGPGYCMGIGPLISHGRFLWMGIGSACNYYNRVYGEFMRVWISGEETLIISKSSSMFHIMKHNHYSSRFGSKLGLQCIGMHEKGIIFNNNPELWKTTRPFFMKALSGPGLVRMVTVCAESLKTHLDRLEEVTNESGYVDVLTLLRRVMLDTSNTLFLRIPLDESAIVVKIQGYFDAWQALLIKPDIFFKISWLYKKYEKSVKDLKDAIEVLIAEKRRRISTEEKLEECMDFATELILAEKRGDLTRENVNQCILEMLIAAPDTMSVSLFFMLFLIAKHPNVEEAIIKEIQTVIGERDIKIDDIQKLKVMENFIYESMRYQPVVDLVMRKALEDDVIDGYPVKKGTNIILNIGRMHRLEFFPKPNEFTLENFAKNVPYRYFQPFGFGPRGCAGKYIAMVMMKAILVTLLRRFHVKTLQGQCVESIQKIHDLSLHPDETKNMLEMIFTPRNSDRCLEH
human CYP2A6, CYP2A6 (gene 1548), sequence (P11509 whole entry, looked up): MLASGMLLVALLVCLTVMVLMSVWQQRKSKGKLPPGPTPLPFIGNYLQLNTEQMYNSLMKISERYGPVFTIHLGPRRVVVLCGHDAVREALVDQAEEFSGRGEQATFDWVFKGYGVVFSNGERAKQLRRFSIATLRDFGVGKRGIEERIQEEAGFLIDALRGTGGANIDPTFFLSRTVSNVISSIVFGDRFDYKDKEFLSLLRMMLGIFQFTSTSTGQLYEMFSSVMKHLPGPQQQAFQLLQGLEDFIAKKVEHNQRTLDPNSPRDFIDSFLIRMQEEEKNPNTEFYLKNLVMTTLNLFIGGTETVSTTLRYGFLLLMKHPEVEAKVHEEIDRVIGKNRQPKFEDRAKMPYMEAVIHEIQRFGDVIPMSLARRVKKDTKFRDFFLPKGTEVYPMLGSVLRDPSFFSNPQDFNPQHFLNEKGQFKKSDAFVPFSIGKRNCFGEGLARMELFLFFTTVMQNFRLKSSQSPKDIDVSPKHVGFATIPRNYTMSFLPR

CN1COCN(Cc2cnc(Cl)s2)C1=N[N+](=O)[O-]
active: CD40, CD40 (gene 958) 3.79 µM
not listed: [15] | [16] | [17]
inactive: all other assays above

CCOP(=S)(OCC)Oc1ccc2c(C)c(Cl)c(=O)oc2c1
active: [9] 5.21 µM | [13] 5.08 µM
not listed: [15] | [16] | [17]
inactive: all other assays above

C#CCC1=C(C)C(OC(=O)C2C(C=C(C)C)C2(C)C)CC1=O (configuration not stated)
active: [15] 29.1 µM | [1] 31.9 µM | [2] 33.4 µM | [3] 3.87 µM | [4] 23.4 µM | [6] 32.9 µM | [7] 14.8 µM | CD38, CD38 (gene 952) 33.7 µM | CD69, CD69 (gene 969) 29.8 µM | [8] 30 µM | [9] 31.3 µM | [10] 36.6 µM | [11] 32.9 µM | [12] 26 µM | [13] 34 µM | [14] 26.9 µM
inactive: [5]

CCc1cnc(C2=NC(C)(C(C)C)C(=O)N2)c(C(=O)O)c1 (configuration not stated)
not listed: [7] | [16] | [17]
inactive: all other assays above

CCOC(=O)CC(SP(=O)(OC)OC)C(=O)OCC (configuration not stated)
active: [3] 0.323 µM
not listed: [7]
inactive: all other assays above

CC(C)N(C(=O)SCC(Cl)=C(Cl)Cl)C(C)C
active: [15] 29.1 µM | [1] 26.4 µM | [2] 31.7 µM | [3] 34.7 µM | [4] 29.5 µM | [5] 30.1 µM | [6] 32.3 µM | CD38, CD38 (gene 952) 31.3 µM | CD40, CD40 (gene 958) 30.9 µM | CD69, CD69 (gene 969) 36.6 µM | [8] 31.3 µM | [9] 31.8 µM | [10] 36.7 µM | [11] 36.5 µM | [12] 31 µM | [13] 38 µM | [14] 31.5 µM

Cc1ccn2nc(S(=O)(=O)Nc3c(F)cccc3F)nc2n1
active: [15] 1.06 µM
not listed: [7] | [16] | [17]
inactive: all other assays above

CC(C)[C@H](C(=O)O[C@H](C#N)c1cccc(Oc2ccccc2)c1)c1ccc(Cl)cc1
active: [9] 12.3 µM | [11] 4.84 µM | [13] 12 µM
not listed: [3] | [7] | CD40, CD40 (gene 958) | [17]
inactive: all other assays above

C#CC(C)(C)NC(=O)c1cc(Cl)cc(Cl)c1
not listed: CD40, CD40 (gene 958) | [17]
inactive: all other assays above

CCCOCC(=Nc1ccc(Cl)cc1C(F)(F)F)n1ccnc1
active: [15] 31.4 µM | [1] 31.8 µM | [2] 33.3 µM | [4] 20.9 µM | [5] 29.2 µM | [6] 31.3 µM | [7] 29 µM | CD69, CD69 (gene 969) 18.9 µM | [8] 26 µM | [9] 11.6 µM | [10] 32.4 µM | [11] 31 µM | [12] 15.9 µM | [13] 24.5 µM | [14] 27.9 µM | [16] 0.999 µM
inactive: [3] | [17]

CN(C)[C@@H]1C(=O)C(C(N)=O)=C(O)[C@@]2(O)C(=O)C3=C(O)c4c(O)cccc4[C@@](C)(O)[C@H]3[C@H](O)[C@@H]12
active: [6] 14.7 µM | CD69, CD69 (gene 969) 5.09 µM
inactive: [1] | [2] | [3] | [4] | [5] | [6] | [7] | CD38, CD38 (gene 952) | CD40, CD40 (gene 958) | CD69, CD69 (gene 969) | [8] | [9] | [10] | [11] | [12] | [13] | [14]
